The text below walks through data of PubChem BioAssay (NCI).

About 83,000 compounds went through this panel and 20% of them were active in at least one assay; those are over-represented in the sample as a whole.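 Each cell line was grown in a 96-well plate and treated with one concentration of compound for 48 hours. Values below 10 were considered active.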 Values without a mark were called inactive. Calls of active or inactive are those of the source.

For the test, the system named is HL-60(TB) leukemia. The test can be described thus: NCI-60 one-dose screen, 48 h (100 = growth as untreated, 0 = no growth, -100 = all killed). The note with it: 10 µM unless noted.
Take `Cc1ccc2c(n1)C(=O)C(Br)=C(CC(C)C)C2=O`: the growth was 58.4%.
Regarding `CCCCCCOc1ccc(/C=N/Nc2cc(C)nc3ccc(Cl)cc23)cc1`, the growth is 8.19% (active).
Then `Cc1cc(O)c(C2=NN(c3ccc(S(N)(=O)=O)cc3)C(c3ccccc3O)C2)cc1Cl` (centres undefined), with -35.4% (active).
For the compound `COc1ccc(Cn2cc3c(c2-c2ccccc2)CC(C)(C)c2cnoc2-3)cc1`, the growth is 16.7%.
For the compound `Cc1ccc(-c2cc(-c3ccccc3)n(-c3ccccc3)n2)cc1`, the growth was 98.5%.
On to `N/C(=N\C(N)=N\c1nc2ccccc2s1)c1ccnc(Cl)c1`, for which the growth is 1.2% (active).
`C=C1N(C)c2ccc(Cl)cc2C1(C)C`: the growth is 6.42% (active).
`C=C(C[C@@](O)(C(=O)Oc1ccccc1)C(=O)C1CCCCC1)c1ccccc1`: the growth was 112%.
On to `OC1CSSC1Cn1cnc2c(Nc3ccc(OCc4cccc(F)c4)c(Cl)c3)ncnc21` (centres undefined), for which the growth is -29.3% (active).
On to `Cc1ccc(C(=O)C2=C(O)C(=O)N(Cc3cccnc3)C2c2ccccc2F)o1` (centres undefined), for which the growth was 99.7%.
For the compound `O=CN1N=C(c2ccc(Cl)cc2)CC1c1cccc(Nc2ccnc3cc(C(F)(F)F)ccc23)c1` (centres undefined), the growth is 31.6%.
Turning to `O=C1/C(=C\c2ccco2)SC(=S)N1CCc1ccc(O)cc1`, the growth was 76.3%.
Consider `CCCCC1(O)CCCCC1`, for which the growth was 99.1%.
For `C[C@@H]1C[C@H]2C(=O)O[C@@H](C)[C@H](NC(=O)[C@H](Cc3cc(F)cc(F)c3)NC(=O)Nc3ccc(C4CC4)cc3F)C(=O)N3CCC[C@H]3C(=O)N3CCCC[C@H]3C(=O)N[C@@H](C)C(=O)N2C1`, the growth is 20.9%.
